Source: PubChem
BAZ2B inh – inhibitors of human BAZ2B bromodomain; Q9UIF8; AlphaScreen BAZ2B-H3K14Ac peptide displacement; Potency, µM (top dose mostly 114 µM), actives largely listed as inhibitors; 360,000 compounds, 4.4% hits; AID 504333; note: nearly all actives have a fitted effect of over 60% in size
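Inhibition is scored as reduced AlphaScreen emission. The BAZ2B/b-H3(5-23)K14Ac complex (50 nM each) in PBS pH 7.4, 0.01% Tween-20 meets compound (up to 110 uM) for 30 min at RT before bead addition.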
JMJD2A Tudor – JMJD2A Tudor domain (human) inhibition | O75164 | AlphaScreen JMJD2A-Tudor / H3K4me3 peptide binding | Potency, µM (highest dose often 114 µM), actives largely listed as inhibitors | 390,000 compounds, 4.4% hits; note: nearly all actives have a fitted effect of over 50% in size
PLK1 PBD inh – inhibitors of human PLK1 polo-box domain binding | P53350 | Plk1 PBD binding of FITC phosphopeptide, fluorescence polarization | Potency, µM, actives largely listed as inhibitors | 360,000 compounds, 2.8% hits | AID 720504; note: series mostly up to about 57 µM; nearly all actives have a fitted effect of over 65% in size
G9a block – inhibitors of human histone lysine methyltransferase G9a. G9a H3K9 monomethylation, AlphaScreen, 2 h. Potency, µM (top dose mostly 102 µM), most hits filed as inhibitors. 350,000 compounds, 8.8% hits. AID 504332; note: nearly all actives have a fitted effect of over 75% in size
Target sequence (Q96KQ7 913-1193 limits assumed): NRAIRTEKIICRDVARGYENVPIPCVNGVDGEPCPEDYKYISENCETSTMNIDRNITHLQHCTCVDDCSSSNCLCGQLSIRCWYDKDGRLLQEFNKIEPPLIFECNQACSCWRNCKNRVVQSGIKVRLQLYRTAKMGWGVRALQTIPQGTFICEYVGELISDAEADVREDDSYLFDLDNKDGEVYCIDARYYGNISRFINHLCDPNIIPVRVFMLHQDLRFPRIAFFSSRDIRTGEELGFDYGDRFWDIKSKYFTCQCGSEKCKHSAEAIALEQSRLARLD
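AlphaScreen read-out: biotin-H3K9 peptide (500 nM) methylation by 20 nM enzyme with 20 uM SAM, 2 h at room temperature after 15 min compound preincubation; anti-monomethyl H3K9 antibody plus donor/acceptor beads, 10 min dark.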
PI5P4K alpha inh – blocks human PI5P4K alpha kinase activity; PI5P4Kalpha enzyme, ADP-Glo luminescence, 60 min; hits give low values; P48426; 330,000 compounds, 1.2% hits; AID 652105; max response, %; active = max response of -50% or lower; inconclusive = between -30% and -50%; inactive = -30% or higher; note: value at the top dose of about 77 µM
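qHTS, 1536-well: enzyme/substrate mix, compound by pin tool, 5 microM ATP final; RT 60 min; ADP-Glo reagents 1 (45 min) then 2 (30 min); luminescence.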
HP1b binding inh – HP1-beta chromodomain-methylated histone interaction inhibition | P83916 | AlphaScreen HP1-beta / biotin-H3K9me3 peptide binding | Potency, µM (series often up to 114 µM), hits mostly inhibitors | 390,000 compounds, 0.56% hits | AID 540317; note: nearly all actives have a fitted effect of over 70% in size
Target sequence (P83916 whole entry, looked up): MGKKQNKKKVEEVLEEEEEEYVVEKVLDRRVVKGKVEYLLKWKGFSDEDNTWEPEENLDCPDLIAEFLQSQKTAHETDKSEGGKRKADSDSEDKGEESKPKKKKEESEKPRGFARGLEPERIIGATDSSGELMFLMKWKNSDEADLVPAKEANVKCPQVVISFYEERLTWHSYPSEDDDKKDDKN
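AlphaScreen: HP1-beta (50 nM) preformed 30 min with biotin-H3(1-18)K9me3 peptide (50 nM) in PBS pH 7.4, 0.01% Tween-20. Compound added for 30 min at RT, then streptavidin donor/nickel chelate acceptor beads (10 ug/mL) for 30 min.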
Numbers stand for hits; - = inactive; ? = inconclusive; . = not tested or not shown; ! = repeats disagree; [ ] = remark or other dose. Compounds with a hit are over-represented: about 12% of the library has one in this group of screens. Unless noted, calls come from the whole dose curve; as a rule, active = well fitted curve in the direction sought with a large enough effect; inconclusive = small, poorly fitted or top-dose-only effect, or another doubt; inactive = no such curve, though single readings can be large; an effect the other way counts as inactive or inconclusive.

SMILES | BAZ2B inh | JMJD2A Tudor | PLK1 PBD inh | G9a block | PI5P4K alpha inh | HP1b binding inh
COc1ccc(NS(=O)(=O)c2ccc(-c3n[nH]c(=S)n3Cc3ccccc3)cc2)cc1 | - | 25µM | ? | 4µM | - | -
CCCNC(=O)CN1C(=O)CSc2ccc(S(=O)(=O)N3CCC(C)CC3)cc21 | - | - | . | - | . | -
C#CCOCCOCCOCCNc1nc(N2CCN(C(=O)[C@H]([C@@H](C)CC)n3cc([C@@H](N)Cc4ccc(O)cc4)nn3)CC2)nc(N2CCN(C(=O)[C@H](CCCCN)n3cc([C@@H](N)CO)nn3)CC2)n1 | 50µM | . | . | ? | . | .
N/C(=N\OC(=O)c1cc([N+](=O)[O-])ccc1Cl)c1ccccn1 | ? | ? | - | . | - | -
Cc1cccc(CNC(=O)c2ccc(Cn3c(SCc4cccc(F)c4)nc4cccnc43)cc2)c1 | 11.2µM | 4.47µM | . | 3.16µM | . | ?
Nc1cc2nc3ccccc3oc-2cc1=O | 44.7µM | ? | - | . | - | -
CCN(CC)c1ccc(NC(=O)COc2ccccc2C#N)cc1S(=O)(=O)Nc1ccc(OC)cc1 | - | - | ? | ? | - | -
CCC(=O)Nc1cc(C)c(NC(=O)C23CC4CC(CC(C4)C2)C3)cn1 | - | - | - | 1.1µM | - | -
CCCCNC(=O)Cn1c(SCc2cccc(C)c2)nc2ccncc21 | . | - | . | . | . | -
N#Cc1cc([N+](=O)[O-])ccc1N1CCCC1 | - | ? | 26.7µM | - | - | ?
Cc1cc(O)c(/C=N/OCc2ccc(Cl)cc2Cl)c(=O)o1 | - | ? | ? | 20µM | - | -
CC(=O)Oc1cc2c3c(c1)/C(=C1/SC(=S)NC1=O)C(=O)N3C(C)(C)C=C2C | 7.9µM | 11µM | 27µM | 8.9µM | -76 | ?
CC(=O)N1CCC2(CCN(Cc3ccc(C#N)cc3)CC2)CC1 | . | . | . | -[12.7 µM] | . | .
CC1(C)N=C(c2ccccc2)C(c2ccccc2)=N1 | . | - | - | . | - | -
Cc1cc(C)cc(-n2c(SCC(N)=O)nc3c([nH]c4ccccc43)c2=O)c1 | - | - | . | - | . | -
O=C(CSc1nc2ccccc2c(=O)n1Cc1ccccc1)Nc1ccc(Br)cc1C(=O)O | 50µM | - | 11µM | ? | -75 | -
O=C(O)c1cc(N/N=C/c2ccc3c(c2)OCO3)ccc1Cl | ? | - | - | 50µM | -53 | -
CN=c1scc(-c2ccco2)n1/N=C/c1ccc(O)c(O)c1 | 28µM | -[11.4 µM] | ? | 11µM | ? | ?
COc1ccc(N2CCN(C(=O)CN3C(=O)NC4(CCCc5ccccc54)C3=O)CC2)cc1 (configuration not stated) | - | - | - | 40µM | - | -
COc1ccc2[nH]c(=O)c(CN(Cc3cccs3)C(=S)Nc3ccccc3)cc2c1 | - | . | . | - | . | .
CC(C)(C)NC(=O)C(=O)NNC(=O)c1ccco1 | 56µM | - | - | - | - | -
NC(=O)CC(NC(=O)Cc1ccc(Br)cc1)c1ccc(N2CCC(N3CCCCC3)CC2)c([N+](=O)[O-])c1 (configuration not stated) | - | - | - | 56µM | - | -
Cc1nn(-c2ccccc2)c2c1N(CCCC(=O)NCc1ccc(N(C)C)cc1)C(=O)CS2 | ? | 56.2µM | . | ? | . | -
CC(C)(C)NC(=O)CN(C(=O)CS(=O)CC(=O)Nc1ccc(F)cc1)c1ccccc1 (configuration not stated) | - | - | - | 50µM | . | -
C=C(C)Cn1c(SCC(=O)Nc2ccccc2C)nc2sc3c(c2c1=O)CCCC3 | - | - | . | - | . | -
SMILES | BAZ2B inh | JMJD2A Tudor | PLK1 PBD inh | G9a block | PI5P4K alpha inh | HP1b binding inh
CC(CS(=O)(=O)c1cccc2cccnc12)N1CCCCC1 (configuration not stated) | - | - | - | 25µM | - | -
O=C(CN1CCN(c2cccc(Cl)c2)CC1)c1ccc(O)cc1O | - | - | - | - | - | -
Cc1ccc(NC(=O)Cn2cnc3ccccc32)cc1C | - | ? | 13µM | - | ? | -
CCOc1ccc(-c2c(=O)n(OCC)c3ccccc3[n+]2[O-])cc1 | - | - | ? | - | - | -
N#CCc1ccc(NC(=O)c2ccc(S(=O)(=O)N3CCOCC3)cc2)cc1 | - | - | - | - | - | -
COC(=O)c1c(NC(=O)Cc2ccccc2)sc2c1CC(C)(C)NC2(C)C | - | - | 24µM | . | - | -
CCN(CC)S(=O)(=O)c1ccc2c(c1)N(CC(=O)Nc1ccccc1F)C(=O)C1CCCN21 (configuration not stated) | - | - | . | - | . | -
O=C(c1ccc(-c2ccccc2Cl)o1)N1CCN(c2ccccc2O)CC1 | ? | ? | - | 17.8µM | - | -
COC(=O)C1=C[C@@H](C(=O)OC)[C@@H]2C3=C(C(=O)[C@@]2(C)NC(=O)c2ccccc2)[C@H](C)[C@@H]2C(=O)N(Cc4ccccc4)C(=O)[C@@H]2[C@@H]3C1 | . | - | . | . | . | -
NS(=O)(=O)c1ccc(CCNC(=O)CNS(=O)(=O)c2cccc(Br)c2)cc1 | ? | - | 5.32µM | - | - | -
Nc1nnnn1/N=C/c1ccccc1C(F)(F)F | - | -[11.4 µM] | 3.4µM | -[2.33 µM] | -56 | -
S=C(Nc1ccc2c(c1)OCCO2)Nc1ccc2c(c1)OCO2 | ? | - | - | 50µM | - | -
CCN(CC)c1ccc(NC(=O)c2ccccc2F)cc1S(=O)(=O)Nc1ccccc1OC | - | ? | 11µM | 6.3µM | - | ?
COc1ccc(OCCCC(=O)OCC(=O)N2CCN(S(=O)(=O)c3ccc(C)cc3C)CC2)cc1 | . | - | - | . | - | -
CCOC(=O)c1ccc(NC(=O)CSc2ccc3ccccc3n2)cc1 | - | - | . | - | . | -
COc1ccc(C[C@@H]2CN3C(=NC[C@@H]3Cc3ccc(O)cc3)N2C[C@H](C)NC(=O)CCC2CCCCC2)cc1 | - | ? | 26.7µM | . | - | -
C[N+]12CCCCC1C(COC(=O)c1ccc3c(c1)OCO3)CCC2 (configuration not stated) | ? | 20µM | - | ? | . | ?
Cc1ccc(OCC(=O)Nc2ccc(S(=O)(=O)Nc3ccccn3)cc2)cc1C | - | - | - | 50.1µM | - | -
CC(C)(C)c1ccc(OCCn2ccccc2=O)cc1 | - | 3.55µM | - | - | - | -
Cc1cc(N2C(=O)C(O)=C(C(=O)c3ccco3)C2c2cccc(Cl)c2)no1 (configuration not stated) | ? | - | - | -[0.0925 µM] | - | -
Cc1cnc(CNc2ccnc(-c3ccoc3)n2)cn1 | . | . | . | -[0.501 µM] | . | .
O=C(CSc1ncccn1)N1CCCc2ccccc21 | - | - | - | - | - | -
Cc1c(Br)c(=O)oc2c(Br)c(O)ccc12 | - | - | - | - | - | -
Cn1c(SCC(=O)N2CCCc3ccccc32)ncc(C(=O)Nc2ccc(Cl)cc2)c1=O | - | - | . | - | . | -
O=S(=O)(Cc1ccccc1)N1CCN(c2nc(-c3cccs3)nc3ccccc23)CC1 | . | - | . | . | . | -
O=NCc1ccc([N+](=O)[O-])o1 | . | . | . | - | . | .
CCOc1cc(/C=C2\CN(C)C/C(=C\c3ccc(O)c(OCC)c3)C2=O)ccc1O | 45µM | 56µM | - | 35µM | - | ?
COC(=O)COc1ccc(-c2nccc(-c3ccccn3)n2)cc1 | - | - | - | - | - | -
Nc1ncnc(Nc2ccccc2C(F)(F)F)n1 | - | - | - | - | - | -
Cc1cc(C)c2c(=O)c(C#N)coc2c1 | - | - | 17µM | . | ? | -
